The whole screen tested about 310,000 compounds, of which about 14,000 (4.5%) showed an effect of 50% or more. The effect is printed as a negative number. The list comes from a sample in which strong results are over-represented; it also holds similar structures and randomly drawn compounds.
The molecules below were run against human ether-à-go-go-related gene (hERG) potassium channel (human, UniProt Q12809) (assay: primary screen, population patch clamp on CHO cells stably expressing hERG; higher = less effect of the substance).
Sequence of human ether-à-go-go-related gene (hERG) potassium channel (Q12809 whole entry, looked up): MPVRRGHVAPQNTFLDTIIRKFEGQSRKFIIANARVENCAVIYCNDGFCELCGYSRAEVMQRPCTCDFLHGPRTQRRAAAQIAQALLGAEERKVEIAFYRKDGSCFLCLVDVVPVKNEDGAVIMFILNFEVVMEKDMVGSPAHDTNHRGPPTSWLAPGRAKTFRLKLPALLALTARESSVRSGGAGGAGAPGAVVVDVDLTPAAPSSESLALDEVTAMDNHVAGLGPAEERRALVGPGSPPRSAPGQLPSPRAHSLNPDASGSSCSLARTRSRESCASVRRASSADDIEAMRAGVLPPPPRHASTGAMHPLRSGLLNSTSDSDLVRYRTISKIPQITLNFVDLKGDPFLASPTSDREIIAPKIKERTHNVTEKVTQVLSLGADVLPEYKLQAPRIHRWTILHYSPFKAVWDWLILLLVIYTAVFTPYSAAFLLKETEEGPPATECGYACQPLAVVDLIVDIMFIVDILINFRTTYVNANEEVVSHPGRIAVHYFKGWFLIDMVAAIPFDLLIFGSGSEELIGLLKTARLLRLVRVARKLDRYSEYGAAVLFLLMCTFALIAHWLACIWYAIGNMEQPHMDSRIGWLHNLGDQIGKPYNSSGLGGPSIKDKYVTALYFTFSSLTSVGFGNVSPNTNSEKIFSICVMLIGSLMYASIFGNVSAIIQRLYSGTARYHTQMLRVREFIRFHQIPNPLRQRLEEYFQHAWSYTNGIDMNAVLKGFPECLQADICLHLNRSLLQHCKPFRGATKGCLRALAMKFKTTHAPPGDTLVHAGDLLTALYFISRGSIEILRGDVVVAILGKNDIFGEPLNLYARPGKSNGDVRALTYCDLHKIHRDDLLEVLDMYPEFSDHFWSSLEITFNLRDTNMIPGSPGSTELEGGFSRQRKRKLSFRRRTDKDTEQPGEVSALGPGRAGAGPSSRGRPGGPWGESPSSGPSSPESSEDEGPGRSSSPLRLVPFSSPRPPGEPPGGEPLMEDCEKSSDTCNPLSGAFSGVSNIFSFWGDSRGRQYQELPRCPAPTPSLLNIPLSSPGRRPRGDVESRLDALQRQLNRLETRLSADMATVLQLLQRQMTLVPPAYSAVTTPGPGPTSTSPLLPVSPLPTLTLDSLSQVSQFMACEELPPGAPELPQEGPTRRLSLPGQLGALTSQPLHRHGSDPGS
For `Cc1cccc(NC(=O)CSCC(=O)Nc2ccccc2N2CCCCC2)c1`, the “hERG current change (%, negative = inhibition) at 10uM” value was -1.89%.
`CN(CC(=O)Nc1cccc([N+](=O)[O-])c1)S(=O)(=O)c1ccccc1` was tested, and the “hERG current change (%, negative = inhibition) at 10uM” value was -51.9%.
In the case of `O=C(Nc1ccccc1N1CCCCC1)c1cccc(Cl)c1`, the “hERG current change (%, negative = inhibition) at 10uM” value is reported as 13.5%.
In the case of `CCNC(=O)CSc1nc(-c2ccc(F)cc2)cs1`, the “hERG current change (%, negative = inhibition) at 10uM” value is reported as 21.2%.
With `COc1ccc(OC)c(NC(=S)NCc2cccs2)c1` the “hERG current change (%, negative = inhibition) at 10uM” value was -18.3%.
In the case of `COc1ccccc1C(=O)N/C(=C\c1cn(C)c2ccccc12)C(=O)NCCCn1ccnc1`, the “hERG current change (%, negative = inhibition) at 10uM” value is reported as 3.22%.
For `O=C1CCC(c2ccccc2)=NN1`, the “hERG current change (%, negative = inhibition) at 10uM” value was 9.05%.
For `COc1cc(CCC(=O)Nc2ccc(Cl)c(C(F)(F)F)c2)cc(OC)c1OC`, the “hERG current change (%, negative = inhibition) at 10uM” value was 13.1%.
For `O=C(OCc1nnc(-c2ccc([N+](=O)[O-])cc2)o1)C1CC(=O)N(CCc2ccccc2)C1` (stereo not shown), the “hERG current change (%, negative = inhibition) at 10uM” value was -61.7%.
With `CCOC(=O)C1(CCOc2ccccc2)CCN(Cc2ccccc2O)CC1` the “hERG current change (%, negative = inhibition) at 10uM” value was -30.8%.
`O=C(CCc1ccccc1)Nc1ccnn1C1CCN(Cc2ccc(OCCO)cc2)CC1` was tested, and the “hERG current change (%, negative = inhibition) at 10uM” value was -65.3%.
With `Cc1sc2nc(C3CC3)nc(N3CCN(C(=O)c4ccc(Cl)cc4)CC3)c2c1C.Cl` the “hERG current change (%, negative = inhibition) at 10uM” value was -57.1%.
In the case of `C/C=C\C(=O)Nc1cccc(C2=NOC3(C2)C[C@@H](C(N)=O)N(C(=O)CCCCC)C3)c1` (stereo partly shown), the “hERG current change (%, negative = inhibition) at 10uM” value is reported as -31%.
`CCN(C(=O)c1nn(-c2ccc(OC)cc2)c(=O)c2c1c1ccccc1n2C)c1ccc(OC)cc1` was tested, and the “hERG current change (%, negative = inhibition) at 10uM” value was 18.3%.
`C=CCNC(=O)C1CCN(S(=O)(=O)c2ccccc2)CC1` was tested, and the “hERG current change (%, negative = inhibition) at 10uM” value was -2.98%.
`COc1ccc(C(=O)N2CC3(C)C4CCC3(C)C2(C#N)C4)cc1OC` (stereo not shown) was tested, and the “hERG current change (%, negative = inhibition) at 10uM” value was 4.65%.
`COc1ccc(CNC(=O)CN(Cc2ccccc2F)C(=O)c2csnn2)cc1` was tested, and the “hERG current change (%, negative = inhibition) at 10uM” value was -32.7%.
In the case of `COC(=O)Cc1ccc(O)c(N)c1`, the “hERG current change (%, negative = inhibition) at 10uM” value is reported as 9.82%.
In the case of `Cc1ccc2nc(N3CCC(C(=O)N4CCC5(CC4)OCCO5)CC3)sc2c1`, the “hERG current change (%, negative = inhibition) at 10uM” value is reported as -19.8%.
In the case of `Cc1ccc(C2=CC(c3ccc(C)cc3)n3ncnc3N2)cc1` (stereo not shown), the “hERG current change (%, negative = inhibition) at 10uM” value is reported as -17.6%.
For `CN1CCN(c2ccccc2NC(=O)c2ccc(N3CCCC3)c([N+](=O)[O-])c2)CC1`, the “hERG current change (%, negative = inhibition) at 10uM” value was -48.5%.
`O=C(NN1C(=O)CSC1=S)C(=O)NN1C(=O)CSC1=S` was tested, and the “hERG current change (%, negative = inhibition) at 10uM” value was 25.3%.
In the case of `Cc1cc(C)nc(Sc2nc(C)nc3c2oc2ccccc23)n1`, the “hERG current change (%, negative = inhibition) at 10uM” value is reported as -1.57%.
In the case of `CCc1csc(CCNC(=O)C2CCC(=O)N(CCc3cccc(F)c3)C2)n1` (stereo not shown), the “hERG current change (%, negative = inhibition) at 10uM” value is reported as -13.4%.
In the case of `O=C(O)C(=O)O.c1ccc(-c2ccc(OCCCNC3CCCC3)cc2)cc1`, the “hERG current change (%, negative = inhibition) at 10uM” value is reported as -86.1%.
In the case of `CC(C)(C)NCc1cc(Br)ccc1OCc1cccs1.Cl`, the “hERG current change (%, negative = inhibition) at 10uM” value is reported as -52.5%.
With `Cc1cc(C(=O)CCl)c(C)n1Cc1ccco1` the “hERG current change (%, negative = inhibition) at 10uM” value was 3.06%.
For `CC(C(=O)OCC(=O)Nc1ccc2c(c1)OCO2)N1C(=O)c2ccccc2C1=O` (stereo not shown), the “hERG current change (%, negative = inhibition) at 10uM” value was -12.4%.
With `COc1ccc(OC)c(NC(=O)C2CC(=O)N(c3ccccc3)C2)c1` (stereo not shown) the “hERG current change (%, negative = inhibition) at 10uM” value was 5.86%.
With `Cc1ccccc1-c1nc2cc(NC(=O)C3CC3)ccc2o1` the “hERG current change (%, negative = inhibition) at 10uM” value was 7.97%.
With `Cc1nc(N2CCOCC2)c2c3c(sc2n1)CCC3` the “hERG current change (%, negative = inhibition) at 10uM” value was 10.4%.
For `CCOC(=O)N1CCN(C(=O)c2ccc(OC)cc2)CC1`, the “hERG current change (%, negative = inhibition) at 10uM” value was 19.8%.
For `CCOC(=O)C1CCN(C(=O)C2CCN(S(=O)(=O)CC)CC2)CC1`, the “hERG current change (%, negative = inhibition) at 10uM” value was -2.7%.
For `CC1(C)CC2CC(C)(CN2C(=O)C23CCC(C)(C(=O)O2)C3(C)C)C1` (stereo not shown), the “hERG current change (%, negative = inhibition) at 10uM” value was -8.69%.
In the case of `O=C(c1ccc(S(=O)(=O)N2CCOCC2)cc1)N1CCN(c2ccccn2)CC1`, the “hERG current change (%, negative = inhibition) at 10uM” value is reported as 4.62%.
For `CCCc1cc(=O)oc2cc(OCC(=O)NC3CCN(Cc4ccccc4)CC3)ccc12`, the “hERG current change (%, negative = inhibition) at 10uM” value was -60.2%.
`Cn1c(=O)n(CC(N)=O)c(=O)c2c1nc1n2CCCN1Cc1ccccc1` was tested, and the “hERG current change (%, negative = inhibition) at 10uM” value was 14.8%.
`CCCN1CCN(S(=O)(=O)c2ccc(-n3cnnn3)cc2)CC1` was tested, and the “hERG current change (%, negative = inhibition) at 10uM” value was -28%.
For `COc1ccc(NC(=O)C2CCCN(c3cnccn3)C2)c(OC)c1` (stereo not shown), the “hERG current change (%, negative = inhibition) at 10uM” value was 21.4%.
With `COc1ccccc1C(=O)NCC(=O)NC(C)CCc1ccccc1` (stereo not shown) the “hERG current change (%, negative = inhibition) at 10uM” value was 1.99%.
`N#CC(C#N)=CN=c1ccn(Cc2ccc(Cl)cc2Cl)cc1` was tested, and the “hERG current change (%, negative = inhibition) at 10uM” value was 7.39%.
`CCn1ccnc1CN1CCC(n2nccc2NC(=O)c2ccccc2OC)CC1` was tested, and the “hERG current change (%, negative = inhibition) at 10uM” value was -69.9%.
In the case of `CCN(CC)CCn1c(=S)[nH]c2cc(C(=O)NCc3ccccc3Cl)ccc2c1=O`, the “hERG current change (%, negative = inhibition) at 10uM” value is reported as -76.1%.
With `Cc1cc(Br)c(NC(=O)COC(=O)CSc2nnc(-c3ccc(Cl)cc3)o2)c(Br)c1` the “hERG current change (%, negative = inhibition) at 10uM” value was 1.39%.
In the case of `CN(C)CCCN(C(=O)c1ccc(S(=O)(=O)N2CCCc3ccccc32)cc1)c1nc2ccc(F)cc2s1.Cl`, the “hERG current change (%, negative = inhibition) at 10uM” value is reported as -17.1%.
In the case of `CC(C)C(=O)c1cn(Cc2ccccc2C#N)c2ccccc12`, the “hERG current change (%, negative = inhibition) at 10uM” value is reported as -10.8%.
For `CCC(C)Cn1c(C(C)O)nc2ccccc21` (stereo not shown), the “hERG current change (%, negative = inhibition) at 10uM” value was 0.00748%.
`O=C(CCCc1nc2ccccc2s1)N1CCN(S(=O)(=O)c2cccs2)CC1` was tested, and the “hERG current change (%, negative = inhibition) at 10uM” value was -11.9%.
With `CN(C(=O)c1ccc(NC(=O)Cc2ccc(NC(=O)C3CCCN(C(=O)C4CC4)C3)cc2)cc1)C1CC1` (stereo not shown) the “hERG current change (%, negative = inhibition) at 10uM” value was -4.41%.
In the case of `CCOC(=O)COc1ccc(S(=O)(=O)N2CCN(c3ccc(F)cc3)CC2)cc1`, the “hERG current change (%, negative = inhibition) at 10uM” value is reported as -60%.
With `COC(=O)C1=C(c2ccc(F)cc2OCc2ccccc2)C[C@@H]2CC[C@H]1N2C(=O)NCc1ccc(F)cc1` the “hERG current change (%, negative = inhibition) at 10uM” value was -5.76%.
With `O=S(=O)(O)c1cnccc1Nc1cccc(C(F)(F)F)c1` the “hERG current change (%, negative = inhibition) at 10uM” value was 5.95%.
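Also: peak tail current of the secondary pulse compared with the same well before compound.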
